Drawing on PubChem BioAssay AID485270 (The Scripps Research Institute Molecular Screening Center, 2010), this text covers inhibition for 56 molecules.

Among all 330,000 compounds or so, about 5,800 (1.8%) were called active. No stated cut-off is given here; in the data, active means inhibition mostly above about 38% (no sharp cut-off); inactive means mostly below about 40%. Many of the other results were omitted from the sample, so actives are more common in it than they were.

The target of the test is Orexin/Hypocretin receptor type 1 (Homo sapiens) (UniProt O43613). Description: antagonists of human orexin 1 receptor (OX1R) (AID 485270).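 Further: 0% = agonist challenge alone and 100% = reference antagonist.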 To be noted: OX1R-expressing cells, FRET antagonist read-out; at 6.6 µM; hits give high values.
Sequence of Orexin/Hypocretin receptor type 1 (Homo sapiens) (O43613 whole entry, looked up): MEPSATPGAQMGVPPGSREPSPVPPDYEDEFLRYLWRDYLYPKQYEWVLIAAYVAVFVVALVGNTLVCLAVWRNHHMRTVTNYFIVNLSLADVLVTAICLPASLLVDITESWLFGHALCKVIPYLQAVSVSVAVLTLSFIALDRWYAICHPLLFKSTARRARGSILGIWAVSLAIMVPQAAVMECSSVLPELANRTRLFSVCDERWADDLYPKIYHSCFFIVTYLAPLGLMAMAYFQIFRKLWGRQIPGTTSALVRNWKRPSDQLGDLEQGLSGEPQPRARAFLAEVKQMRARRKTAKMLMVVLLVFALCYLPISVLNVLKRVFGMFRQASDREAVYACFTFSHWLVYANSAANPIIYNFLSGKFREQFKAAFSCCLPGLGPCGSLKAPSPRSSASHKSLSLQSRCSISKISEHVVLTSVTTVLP
As to `O=C(NC(Cc1c[nH]c2ccccc12)C(=O)N/N=C/c1ccc(Br)cc1)c1cccs1` (stereo unspecified), the inhibition (usually the change of the read-out against control, counted positive when it falls) is 68.7% (active).

For `O=C(COc1ccc(Br)cc1F)NCC1(N2CCCCC2)CCCCC1`, the inhibition is 9.11% (inactive).

As to `Cc1cccc(NS(=O)(=O)c2cccc(C(=O)NNC(=O)c3ccccc3O)c2)c1`, the inhibition was 29.7% (active).

`CCOC(=O)C1=CN(Cc2ccc(Br)cc2)S(=O)(=O)NC1C` (stereo unspecified): the inhibition was 8.5% (inactive).

Consider `CCOC(=O)[C@@H]1[C@H]2COc3ccc(Br)cc3[C@H]2N2C(=O)N(c3ccc(C)cc3)C(=O)[C@@]12C`, for which the inhibition is 10.5% (inactive).

For `O=C(NCCN1CCOCC1)c1cc(-c2cccs2)nc2ccccc12`, the inhibition is 18.8% (inactive).

As to `O=C1c2ccccc2C(=O)c2c1cccc2N1CCN(CCO)CC1`, the inhibition was 56.4% (active).

Take `CN(C(=O)c1cccc(NC(=O)Cc2cccc([N+](=O)[O-])c2)c1)C1CCCCC1`: the inhibition is 10.1% (inactive).

Regarding `COc1cc2ccccc2cc1C(=O)Nc1ccc(NC(=O)c2cccs2)cc1`, the inhibition is 10.3% (inactive).

Consider `CCOc1cc(/C=C2\SC(N3CCCCC3)=NC2=O)ccc1O`, for which the inhibition was 25.6% (inactive).

Consider `CC1(C)C[C@H]2C3=CCC4[C@@]5(C)CC[C@H](O)[C@](C)(CO)C5CC[C@@]4(C)[C@]3(C)C[C@@H](O)[C@@]2(CO)[C@@H](O)[C@@H]1O` (stereo partly specified), for which the inhibition was 6.35% (inactive).

Regarding `COc1ccc(C(CNC(=O)c2cccc(S(=O)(=O)Nc3ccccc3Cl)c2)N2CCOCC2)cc1` (stereo unspecified), the inhibition is 34.6% (active).

For the molecule `CN(CC(=O)Nc1cccc2c1CCCC2)S(=O)(=O)c1ccc(Cl)cc1`, the inhibition was 3.84% (inactive).

Consider `CCOC(=O)CSc1ccccn1`, for which the inhibition is 2.08% (inactive).

As to `CCCSc1ccc([C@H]2N[C@@](Cc3ccccc3)(C(=O)OC)[C@H]3C(=O)N(C)C(=O)[C@@H]23)cc1`, the inhibition was 8.14% (inactive).

For `CN1c2ccc(C=O)c3c(C=O)ccc(c23)N(C)C1(C)C`, the inhibition was 38.9% (active).

As to `Cc1ccc(S(=O)(=O)NC2CCCCCC2)cc1`, the inhibition was 10.9% (inactive).

For the molecule `COc1ccc(S(=O)(=O)N(C)C[C@@H]2Oc3ccc(NC(=O)Nc4c(C)noc4C)cc3C(=O)N([C@H](C)CO)C[C@@H]2C)cc1`, the inhibition is 5.98% (inactive).

Take `COc1ccccc1N1CCN(S(=O)(=O)c2ccc(Cl)cc2)CC1`: the inhibition was 4.56% (inactive).

For the molecule `Cc1ccc(S(=O)(=O)NNC(=O)Nc2cccc3ccccc23)cc1`, the inhibition is 21.8% (inactive).

On to `CC(OC(=O)c1c(F)cccc1F)C(=O)NCCC1=CCCCC1` (stereo unspecified), for which the inhibition is 6.17% (inactive).

On to `O=C(Nc1nccs1)C1CCCN1S(=O)(=O)c1cccc2cccnc12` (stereo unspecified), for which the inhibition was 47.1% (active).

For the molecule `Cc1ccc(C(=O)NNC(=O)c2ccc3c(c2)OCCO3)cc1`, the inhibition is 8.1% (inactive).

Consider `Cc1ccc(Nc2nc(CSc3nnnn3-c3ccccc3)cc(=O)[nH]2)cc1`, for which the inhibition was 81.8% (active).

With `O=C(COC(=O)c1cc(S(=O)(=O)N2CCOCC2)ccc1F)NC1CC1`, the inhibition was 8.42% (inactive).

For `O=C(CCN1C(=O)c2ccccc2C1=O)Nc1ccncc1`, the inhibition is 21.2% (inactive).

On to `CC(NC(=O)c1ccccc1SCC(=O)N1CCCC1)c1ccccc1` (stereo unspecified), for which the inhibition was 6.4% (inactive).

Regarding `CC(C)(C)OC(=O)C[C@@H]1C/C=C\C[C@@H](CC(=O)N[C@@H](CO)Cc2ccccc2)C(=O)N2CCC[C@H]2COC1=O`, the inhibition is 16.2% (inactive).

In the case of `O=C(N/N=C/c1ccc([N+](=O)[O-])o1)c1cccc(S(=O)(=O)N2CCOCC2)c1`, the inhibition was 44.6% (active).

Consider `CCOc1cc(-c2cc(-c3ccc(NC(C)=O)cc3)nc(N)c2C#N)ccc1O`, for which the inhibition is 25.9% (inactive).

For the molecule `COc1ccc(N(C)S(=O)(=O)c2cccc3nsnc23)cc1`, the inhibition was 33.6% (inactive).

Take `COc1ccc2oc(=O)c(C(=O)N3CCCC3)cc2c1`: the inhibition is 0.49% (inactive).

On to `Cc1scc(C(=O)NNC(=S)NCc2ccccc2)c1C`, for which the inhibition is 11.1% (inactive).

For the molecule `O=C(NCCC1=CCCCC1)c1ccc(-n2cncn2)cc1`, the inhibition is 2.77% (inactive).

As to `NC(=O)Nc1ccc(C(=O)OCC(=O)NC2CCCc3ccccc32)cc1` (stereo unspecified), the inhibition was 19.8% (inactive).

On to `CCOC(=O)C1C(c2ccc(Cl)cc2)NC(=S)NC1(O)C(F)(F)F` (stereo unspecified), for which the inhibition is 2.06% (inactive).

As to `COc1cc2c(-c3ccc4c(c3)OCO4)c(-c3ccsc3)oc(=O)c2cc1OC`, the inhibition was 16.2% (inactive).

With `COc1ccc(S(=O)(=O)N(C)C[C@H]2Oc3ccc(NS(=O)(=O)c4cccs4)cc3CC(=O)N([C@H](C)CO)C[C@H]2C)cc1`, the inhibition was 8.61% (inactive).

Regarding `CN(C(=O)COC(=O)Cc1ccccc1[N+](=O)[O-])C1CCS(=O)(=O)C1` (stereo unspecified), the inhibition is 3.39% (inactive).

For the molecule `CCC(=O)N(Cc1cc2cc(OC)ccc2[nH]c1=O)c1ccccc1C`, the inhibition is 4.09% (inactive).

Consider `COc1ccc(Br)cc1CN(C)CC(=O)Nc1cc([N+](=O)[O-])ccc1OC`, for which the inhibition is 12.8% (inactive).

For `O=C(Nc1ccc2sc3ccccc3c(=O)c2c1)c1ccccc1Cl`, the inhibition is 86.1% (active).

`CCC(CO)Oc1cc(NCc2ccccc2)c2ncn(C3CCCC3)c2c1` (stereo unspecified): the inhibition is 12.8% (inactive).

For the molecule `CN(CC(=O)NCCc1ccc(S(N)(=O)=O)cc1)CC(=O)Nc1ccc(F)c(F)c1F`, the inhibition was -2.07% (inactive).

For `Cc1ccc(S(=O)(=O)N2[C@@H](c3cccc4ccccc34)C(C(=O)O)=C[C@H]2C(C)(C)C)cc1`, the inhibition was 46.2% (active).

As for `O=C1CCC/C=C\C[C@@H](CC(=O)N(CCO)Cc2ccccc2)C(=O)NCCO1`, the inhibition is 3.3% (inactive).

For `COc1ccc(-c2sc3ccccc3c2-c2ccc(OCCN3CCOCC3)cc2)cc1`, the inhibition was -1.97% (inactive).

As for `O=C(N/N=C/c1ccc([N+](=O)[O-])cc1)C(=O)N1CCCC1`, the inhibition was 45.8% (active).

On to `CNc1ccc([N+](=O)[O-])cc1C(=O)O`, for which the inhibition is 17.5% (inactive).

Regarding `COc1ccc(C)cc1S(=O)(=O)N1CCN(S(=O)(=O)c2cc(C(=O)O)ccc2C)CC1`, the inhibition was 26.6% (inactive).

For the molecule `Cn1nnnc1SCC(=O)Nc1nc2ccccc2s1`, the inhibition is 14.3% (inactive).

For the molecule `O=C1CC2(CCCC2)C(=O)N1CN1CCN(S(=O)(=O)c2ccc(F)cc2F)CC1`, the inhibition was 6.49% (inactive).

As for `CCN(CC)C(=O)[C@H]1CC(CC(=O)NCc2ccco2)C(=O)N2CCc3c([nH]c4ccccc34)[C@]12C` (stereo partly specified), the inhibition is 6.65% (inactive).

For the molecule `O=C(CCNC(=O)c1ccccc1)NN=Cc1ccc(Br)o1`, the inhibition was 13.7% (inactive).

As for `CCOc1ccc(N2CC(C(=O)NCc3ccccn3)CC2=O)cc1` (stereo unspecified), the inhibition was 13.1% (inactive).

Regarding `Cc1cc(=O)oc(C)c1C(=O)NCc1ccc(F)cc1`, the inhibition is 19.4% (inactive).
